{"source": "PubChem BioAssay", "note": "Unmarked numbers belong to inactive results. The rule behind the calls is not given here."}
{"target": "L-lactate dehydrogenase (Plasmodium falciparum (isolate CDC / Honduras)) (UniProt Q27743)", "sequence (Q27743 whole entry, looked up)": "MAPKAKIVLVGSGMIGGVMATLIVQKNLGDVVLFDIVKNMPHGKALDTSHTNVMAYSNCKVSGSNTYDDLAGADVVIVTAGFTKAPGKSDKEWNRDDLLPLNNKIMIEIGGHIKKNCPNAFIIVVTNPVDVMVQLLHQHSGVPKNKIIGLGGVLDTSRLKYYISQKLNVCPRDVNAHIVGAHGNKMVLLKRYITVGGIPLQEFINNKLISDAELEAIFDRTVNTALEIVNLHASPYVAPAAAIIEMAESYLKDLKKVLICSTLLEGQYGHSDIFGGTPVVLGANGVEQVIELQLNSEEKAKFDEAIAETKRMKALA", "experiment": "PfLDH activity inhibition – cell lysate, 3D7 strain, counter-screen for P. falciparum growth inhibition project (AID 2304);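 note: 0% = vehicle and 100% = reference inhibitor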", "conditions": "P. falciparum 3D7 crude extract, LDH APAD/NBT absorbance; at 2 µM; active compounds read high", "units": {"inhibition": "%"}}
{"smiles": "Cc1cc(C(=O)N[C@H]2CCN(Cc3ccc(OCCCN(C)C)cc3)C2)ccc1Br", "inhibition": -4}
{"smiles": "Cc1cc(=O)[nH]c(-n2nc(C)cc2NC(=O)C(c2ccccc2)c2ccccc2)n1", "inhibition": -1}
{"smiles": "N#Cc1ccc(CN2CCCN(Cc3cccc(NC(=O)c4ccc(Cl)c(Cl)c4)c3)CC2)cc1", "inhibition": -1}
{"smiles": "O=C(Nc1ccncc1)c1cc(C(=O)Nc2ccncc2)cc([N+](=O)[O-])c1", "inhibition": -3}
{"smiles": "Cc1cccc(NC(=O)NCc2ccccc2)n1", "inhibition": -2}
{"smiles": "Cc1ccc2c(Cl)c(C(=O)N3CCCc4ccccc43)sc2c1", "inhibition": 0}
{"smiles": "CS(=O)(=O)Nc1ccc2[nH]cc(C3CCN(CC(O)C4CCN(C(=O)/C=C/c5ccc(Cl)c(Cl)c5)CC4)CC3)c2c1", "note": "(stereo not given)", "inhibition": -3}
{"smiles": "N#Cc1ccc(OCCN(Cc2ccccc2C(F)(F)F)c2ccc(C#N)c(C(F)(F)F)c2)cc1", "inhibition": 1}
{"smiles": "Cc1cc(=O)c(-c2ccc(Oc3cccc(Cl)c3)cc2)c(C)[nH]1", "inhibition": 0}
{"smiles": "COc1cc2nc(N3CCC(CNC(=O)c4ccc(-c5ccc(C(=O)N(C)C)cc5O)cc4)CC3)nc(N)c2cc1OC", "inhibition": 3}
{"smiles": "CCN(CC)CCN(Cc1ccc(-c2ccc(C(F)(F)F)cc2)cc1)C(=O)Cn1c(CCc2cccc(F)c2F)nc(=O)c2sccc21", "inhibition": 6}
{"smiles": "Cc1[nH]c(C)c(-c2ccc(-c3cccc(C(F)(F)F)c3)nc2)c(=O)c1Br", "inhibition": -4}
{"smiles": "Cc1ccc(C(=O)Nc2ccc(Nc3ccnc4cc(-c5ccccn5)ccc34)cc2O)cc1", "inhibition": 2}
{"smiles": "COC(=O)c1cccc(CNCc2cccc(-c3cccc(-c4nc5c(C)cccc5[nH]4)c3)c2)c1", "inhibition": 3}
{"smiles": "O=C(NCCN1CCCC1)c1cccc(-c2ccc(-c3nc4ccc(F)cc4[nH]3)s2)c1", "inhibition": -1}
{"smiles": "COC(=O)C(Cc1ccccc1)NC(=O)NC1CCN(c2ccnc(Nc3ccc(F)cc3)n2)C1", "note": "(stereo not given)", "inhibition": -3}
{"smiles": "O=C(CSc1n[nH]c(-c2ccccc2Br)n1)c1c[nH]c2ccccc12", "inhibition": -6}
{"smiles": "CN(C)CCN(C)Cc1ccc(-c2ccc(NC(=O)c3cccc(Cl)c3)cc2)cc1", "inhibition": 1}
{"smiles": "COc1ccc(CCn2c(=N)c(C(=O)NCc3ccccc3)cc3c(=O)n4ccccc4nc32)cc1", "inhibition": -1}
{"smiles": "CCOc1ccccc1NC(=O)Nc1ccc2c(c1)CCN(C1CCC1)CC2", "inhibition": -3}
{"smiles": "O=C(Nc1cccc(C(F)(F)F)c1)c1cccc2[nH]c(C(F)(F)F)nc12", "inhibition": -7}
{"smiles": "Cc1cc(C)c(O)c(-c2cc(C(=O)Nc3ccc(S(=O)(=O)N4CC(C)OC(C)C4)cc3)[nH]n2)c1", "note": "(stereo not given)", "inhibition": -1}
{"smiles": "CCNc1cc(C)nc(Nc2ccc(NC(=O)c3cccs3)cc2)n1", "inhibition": 0}
{"smiles": "CCOc1c(CNCCCNc2cc(=O)c3ccccc3[nH]2)cc(I)cc1OC", "inhibition": 2}
{"smiles": "O=C(NCCN1CCCCC1)N1CCCN(c2ncnc3cc(-c4ccccc4)sc23)CC1", "inhibition": -1}
{"smiles": "NC1CCN(Cc2ccc(-c3cccc(-c4nc5ccc(F)cc5[nH]4)c3)cc2)C1", "note": "(stereo not given)", "inhibition": 3}
{"smiles": "Cc1cccc2[nH]c(-c3ccc(-c4ccc(CNCc5ccccc5)cc4)s3)nc12", "inhibition": -1}
{"smiles": "COc1ccc2nc(/C=C/c3cccc4ccc(C)nc34)[nH]c2c1", "inhibition": -1}
{"smiles": "CCOC(=O)c1c(C)n(-c2ccccc2)c2ccc(OC(=O)COc3ccc(Cl)cc3Cl)cc12", "inhibition": 3}
{"smiles": "CCOc1ccc2c(NN=Cc3ccc(F)cc3)cc(C)nc2c1", "inhibition": -3}
{"smiles": "CCCCCC(C)N=C(Nc1ccc(C#N)cc1O)Nc1ccccc1Br", "note": "(stereo not given)", "inhibition": -3}
{"smiles": "O=C(CCc1cccnc1)Nc1ccc(-c2cccc(-c3nc4ccc(F)cc4[nH]3)c2)cc1", "inhibition": 2}
{"smiles": "COc1ccc2nccc(N3CCC(CCNCc4cc5c(cn4)OCCO5)CC3)c2c1", "inhibition": 6}
{"smiles": "Cc1cccc2[nH]c(-c3ccc(-c4cccc(CN5CCC(CCN6CCCCC6)CC5)c4)s3)nc12", "inhibition": -3}
{"smiles": "Cc1ccc(CN2CCN(c3cc4c(cc3Cl)CCN4C(=O)Cc3ccc(Cl)c(NC(=O)Nc4cccc(C#N)c4)c3)CC2)cc1", "inhibition": 1}
{"smiles": "O=C(NC1CCCc2ccccc21)C1CCCN(C(=O)c2ccc(O)c(-c3ccc(Cl)c(Cl)c3)c2)C1", "note": "(stereo not given)", "inhibition": -8}
{"smiles": "Nc1nc2ncn(COC(COCc3ccccc3)COCc3ccccc3)c2c(=O)[nH]1", "note": "(tested in a mixture with another compound)", "inhibition": -7}
{"smiles": "CN1CCN(c2ccc(Nc3nc(N)c4ccn(C5CCC5)c4n3)cc2)CC1", "inhibition": 2}
{"smiles": "CCCCCN1CCCC(CNS(=O)(=O)c2ccc(C(=O)Nc3ccc(C(F)(F)F)cc3)cc2)C1", "note": "(stereo not given)", "inhibition": -2}
{"smiles": "CC(=O)Nc1ccc(OCCCCN(Cc2ccccc2C(F)(F)F)c2ccc(C(F)(F)F)c(C#N)c2)c(Cl)c1", "inhibition": -1}
